In PubChem BioAssay (NCI):
The panel holds about 83,000 compounds, 20% with a hit somewhere; the sample as a whole holds those more often.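 Results are percent growth after 48 hours of single-concentration exposure. 100 means growth as in untreated cells, lower positive values show inhibition; negative values down to -100 show cell death.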 A number with no mark means an inactive call. The source made the active and inactive calls. How the source made its calls: active means growth percent below 10; inactive means the rest.

Each compound was assayed on NCI-H460 lung (assay: NCI-60 one-dose screen, 48 h (100 = growth as untreated, 0 = no growth, -100 = all killed)). Details: 10 µM unless noted.
Cc1ccc(Cl)cc1Nc1nc(C(F)(F)F)ccc1C(=O)N/N=C/c1cccnc1 was tested, and the growth was 18.3%. Fc1ccc(-c2nn(-c3ccccc3)cc2-c2nc3ccccc3o2)cc1 gave a growth of 37.5%. CCOC(=O)C(=Cc1cccc(Br)c1)C(=O)OCC was tested, and the growth was 68.2%. COc1cccc(NC(=O)Cn2cc(CN3CCN(c4ccnc5cc(Cl)ccc45)CC3)nn2)c1 was tested, and the growth was 97.5%. Compound CCOC(=O)c1cc2c(=O)oc3ccccc3c2oc1=O has a growth of 111%. For O=C(Nc1cc(Cl)ccc1O)c1ccc(Nc2ccnc(C(F)(F)F)c2)cc1, the growth was 7.25% (active). For C=C(C)[C@@H]1CC[C@]2(C(=O)O)CC[C@]3(C)[C@H](CC[C@@H]4[C@@]5(C)C[C@@H](Cc6cn(CCO[C@@H]7O[C@H](COC(C)=O)[C@H](OC(C)=O)[C@H](OC(C)=O)[C@H]7OC(C)=O)nn6)[C@H](O)C(C)(C)[C@@H]5CC[C@]43C)[C@@H]12, the growth was 62%. For CC(C)CCC[C@@H](C)[C@H]1CC[C@H]2[C@@H]3CC=C4C[C@@H](C(C(=O)O)C(=O)O)CC[C@]4(C)[C@H]3CC[C@]12C, the growth was -71.5% (active). With O=S(=O)(Nc1ccc(Cl)cc1)c1ccc(-c2cnc(C3CC3)o2)cc1 the growth was 9.01% (active). In the case of C#CCOc1ccc2ncnc(Nc3ccc(NC(=O)CCl)cc3)c2c1, the growth is reported as -46.4% (active). For CCOC(=O)C1=C(NC)OCC1=O, the growth was 101%. In the case of COC(=O)c1c2c(c(C)[n+]([O-])c1C)C(=O)C=C(NCc1ccc(Br)cc1)C2=O, the growth is reported as -53.8% (active). For CCN(CC)CCOc1ccc(-c2c(-c3ccccc3)c(=O)oc3ccccc23)cc1, the growth was 95.8%. For Nc1nc(=S)c2ncn(C3OC(COP(=O)(O)O)C(O)C3O)c2[nH]1 (configuration not stated), the growth was 8.01% (active). In the case of COc1ccc(/C=N/NC(=O)CCN2c3ccccc3Sc3ccccc32)cc1, the growth is reported as 85.4%. Work on c1cnc2[nH]cc(-c3csc(-c4cn(CCCN5CCOCC5)c5ccccc45)n3)c2c1 yielded a growth of 45.4%. For S=C1CCSC(=S)N1CCCN1C(=S)CCSC1=S, the growth was 97.7%. For COc1ccc(C(=O)Nc2ncc(Cc3ccc(F)cc3)s2)cc1, the growth was 6.59% (active). C=C1C(=O)O[C@H]2[C@H]1CC/C(COC(=O)NCc1cc[nH]c1)=C\CC[C@@]1(C)O[C@@H]21 gave a growth of 68.5%. For CN(C)CCCC1(c2ccc(F)cc2)OCc2cc(-c3cccc4[nH]ccc34)ccc21 (configuration not stated), the growth was -23.3% (active). For COC(C(=O)[C@@H](O)[C@@H](C)O)[C@@H]1Cc2cc3cc(O[C@H]4C[C@@H](O[C@H]5C[C@@H](O)[C@H](O)C(C)O5)[C@H](O)C(C)O4)c(C)c(O)c3c(O)c2C(=O)[C@H]1O[C@H]1C[C@@H](O[C@H]2C[C@@H](O[C@H]3C[C@@H](O)[C@H](OC)C(C)O3)[C@@H](O)C(C)O2)[C@H](O)C(C)O1 (some centres not stated), the growth was 9.27% (active). With CCNc1cc(-c2cccc(OC(F)(F)F)c2)nc2ccc(N3CCCC3)cc12 the growth was 1.03% (active). CCNc1nc(-c2ccc(Cl)c(OC)c2)c(-c2ccnc(NCCCNS(=O)(=O)c3ccc(Cl)cc3)n2)s1 was tested, and the growth was 63.7%. With Cc1nc2c(=O)[nH]c(SCC(=O)Nc3cccc(F)c3)nc2[nH]c1=O the growth was 102%. With Cc1ccc(-c2nc3nc(-c4ccc(F)cc4)nc(N4CCNCC4)c3o2)cc1 the growth was -84.6% (active). In the case of O=C(/C=C(/C=C/c1cccc2[nH]ccc12)OB(F)F)/C=C/c1cccc2[nH]ccc12, the growth is reported as 0.502% (active). Work on Oc1c(Cl)cc(Cl)c2ccc(Cn3cc(-c4cc(C(F)(F)F)cc(C(F)(F)F)c4)nn3)nc12 yielded a growth of 101%. With CC[C@@H](C(=O)[C@@H](C)[C@@H](O)[C@H](C)[C@@H]1O[C@@H]([C@@H](CC)C(=O)NCCc2ccc(F)cc2)CC[C@@H]1C)C1O[C@]2(C=CC(=O)[C@]3(CC[C@@](C)([C@H]4CC[C@](O)(CC)[C@H](C)O4)O3)O2)[C@H](C)C[C@@H]1C (some centres not stated) the growth was 35%. c1cc2[nH]ncc2cc1-c1nc2ccc3[nH]ncc3c2c2c1CCCC2 gave a growth of 13.6%. With C#CCOc1cccc(Nc2ncnc3c(NC(=O)C=C)cccc23)c1 the growth was 12.8%. In the case of N#Cc1cnc(NCCc2ccncc2)nc1-n1cnc2ccccc21, the growth is reported as 39.5%. CCOC(=O)c1c(NC(=O)c2ccc(C(C)C)cc2)sc2c(CN(C)C)c(O)ccc12 was tested, and the growth was 6.2% (active).
